Screening results as filed in PubChem BioAssay.
Vc quorum ag: inducers of Vibrio cholerae quorum light production without autoinducers, primary screen, BH1578 luxS cqsA deficient, single point | V. cholerae BH1578 lux reporter, luminescence, 6 h | activation, % at 18.7 µM | 0.16% of 350,000 active; in the data active = activation mostly above about 9.7%, no sharp cut-off
GDH-TPI counter-1: GDH-TPI coupling enzyme inhibitors, primary screen, artefact control for M. tuberculosis FBA inhibitor project, biochemical, absorbance, full deck | GDH-TPI coupled enzyme counterscreen, NADH absorbance | inhibition, % at 4.8 µM | 1.2% of 360,000 active;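 also: 0% = DMSO wells and 100% = wells lacking the enzyme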
FBA Mtb inh: Mtb FBA enzyme inhibitors, primary screen, biochemical, fluorescence, strain H37Rv | 2.3% of 360,000 active | AID 588726, 2011 | purified M. tuberculosis FBA, fluorescence read-out | Fructose-bisphosphate aldolase (Mycobacterium tuberculosis (strain ATCC 25618 / H37Rv)), … | inhibition, % at 1 µM; in the data active = inhibition above about 27%;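 also: 0% = vehicle and 100% = reference inhibitor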
Target sequence (P9WQA3 whole entry, looked up): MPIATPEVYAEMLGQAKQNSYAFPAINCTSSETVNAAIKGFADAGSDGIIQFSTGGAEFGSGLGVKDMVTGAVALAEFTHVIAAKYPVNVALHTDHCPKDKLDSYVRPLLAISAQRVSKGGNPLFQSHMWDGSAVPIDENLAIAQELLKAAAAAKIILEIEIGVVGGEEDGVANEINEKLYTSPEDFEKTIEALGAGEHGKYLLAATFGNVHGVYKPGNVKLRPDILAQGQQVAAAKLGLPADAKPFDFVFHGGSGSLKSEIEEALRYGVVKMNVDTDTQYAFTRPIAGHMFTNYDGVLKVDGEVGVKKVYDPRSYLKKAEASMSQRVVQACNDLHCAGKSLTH
CCHF vOTU inh: CCHFV vOTU protease inhibitors, primary screen, biochemical, Pep-AMC substrate, fluorescence; Crimean-Congo hemorrhagic fever virus L polyprotein viral ovarian tumor (vOTU) protease …; inhibition, % at 11.5 µM; 0.55% of 370,000 active; also: 0% = vehicle wells with enzyme and 100% = no enzyme wells
Mtb FBA confirm: M. tuberculosis aldolase blockers, biochemical, fluorescence, strain H37Rv, confirmation. shares compounds with FBA Mtb inh. purified M. tuberculosis FBA, fluorescence read-out. inhibition, % at 1 µM. 78% of 5,600 active; in the data active = inhibition above about 27%;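 also: 0% = vehicle wells and 100% = reference inhibitor wells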
GDH-TPI counter-2: GDH-TPI coupling enzyme inhibitors, artefact control for M. tuberculosis FBA inhibitor project, biochemical, fluorescence, high throughput; inhibition, % at 1 µM; GDH-TPI coupled enzyme counterscreen; shares compounds with FBA Mtb inh; 81% of 5,600 active; in the data active = inhibition above about 10%
Starred values were filed as active, the others as inactive; ! = not confirmed by another sample. An excerpt weighted towards active compounds, which were near 3.9% of everything screened. Rule as the data show it, unless noted: active = inhibition above about 30%; inactive = the rest.

For CC(C)(C)OC(=O)C[C@@H]1C/C=C\C[C@H](CC(=O)NCCO)C(=O)N2CCC[C@@H]2COC1=O the results were Vc quorum ag inactive, GDH-TPI counter-1 -7, FBA Mtb inh -1 and CCHF vOTU inh -4.
`CCN(CC)CCCNC(=O)c1cn(C)c(=O)c2c1c1ccccc1n2C` gave Vc quorum ag -1, GDH-TPI counter-1 5, FBA Mtb inh 30*, CCHF vOTU inh 6, Mtb FBA confirm 83* and GDH-TPI counter-2 71*.
For N=c1c(S(=O)(=O)c2ccc(Cl)cc2)cc2c(=O)n3ccccc3nc2n1Cc1ccco1 the results were Vc quorum ag 0, GDH-TPI counter-1 15, FBA Mtb inh 56*, CCHF vOTU inh -59, Mtb FBA confirm 142* and GDH-TPI counter-2 107*.
For CC(C)Sc1nnc(NC(=O)c2ccco2)s1 the results were Vc quorum ag inactive, GDH-TPI counter-1 5, FBA Mtb inh -6 and CCHF vOTU inh 2.
`Cc1ccc(C)c(N(CC(=O)NC2CCCC2)C(=O)CNC(=O)c2cccs2)c1` gave Vc quorum ag 0, GDH-TPI counter-1 -2, FBA Mtb inh 0 and CCHF vOTU inh 11.
`CCOCCCNC(=O)c1cc2c(=O)n3cccc(C)c3nc2s1` gave Vc quorum ag -1, GDH-TPI counter-1 15, FBA Mtb inh 24 and CCHF vOTU inh -44.
Screening CCCCc1nnc(NC(=O)c2ccc(N3CCCC3=O)cc2)s1 returned Vc quorum ag inactive, GDH-TPI counter-1 4, FBA Mtb inh 5 and CCHF vOTU inh 3.
`C#CCSc1nc(-c2cccs2)ccc1C#N` gave GDH-TPI counter-1 26, FBA Mtb inh 36*, CCHF vOTU inh -1, Mtb FBA confirm 51* and GDH-TPI counter-2 46*.
Screening COc1ccc(CC(=S)N2CCOCC2)cc1F returned Vc quorum ag 0, GDH-TPI counter-1 1, FBA Mtb inh 4 and CCHF vOTU inh 1.
Screening COc1ccc(OC)c(/C=N/NC(=O)Cc2nc3ccccc3[nH]2)c1 returned Vc quorum ag inactive, GDH-TPI counter-1 14, FBA Mtb inh 74*, CCHF vOTU inh -94, Mtb FBA confirm 51* and GDH-TPI counter-2 30*.
Screening COc1cc(C(=O)NCC(c2ccco2)N2CCCC2)ccc1OCc1ccc(Cl)cc1Cl (stereo not given) returned Vc quorum ag 3, GDH-TPI counter-1 2, FBA Mtb inh 1 and CCHF vOTU inh 7.
CCC(C)NC(=O)c1cnn2c(C)c3c(nc12)CCCC3 (stereo not given) was read as Vc quorum ag inactive, GDH-TPI counter-1 15, FBA Mtb inh 46*, CCHF vOTU inh -35, Mtb FBA confirm active and GDH-TPI counter-2 active.
Cc1nn(-c2ccc(F)cc2F)c2c1-c1nc(N3CCCC3)ncc1CC2 was read as Vc quorum ag inactive, GDH-TPI counter-1 2, FBA Mtb inh 30*, CCHF vOTU inh -31, Mtb FBA confirm active and GDH-TPI counter-2 active.
Screening CN(C)c1ccc(/C=N/N=C(N)N)cc1[N+](=O)[O-] returned Vc quorum ag -1, GDH-TPI counter-1 30, FBA Mtb inh 80*, CCHF vOTU inh 9, Mtb FBA confirm 198* and GDH-TPI counter-2 132*.
For Cc1csc(NC(=O)CSc2ccc([N+](=O)[O-])cn2)n1 the results were Vc quorum ag inactive, GDH-TPI counter-1 11, FBA Mtb inh -3 and CCHF vOTU inh 12.
CC1(C)CC(=O)C2=C(C1)N(CCN1CCOCC1)C1=C(C(=O)CC(C)(C)C1)C2c1cccc(Cl)c1 was read as Vc quorum ag 0, GDH-TPI counter-1 14, FBA Mtb inh 30*, CCHF vOTU inh -66, Mtb FBA confirm 3 and GDH-TPI counter-2 2.
For Cc1cccn2c(=O)c3cc(C(=O)N4CCCCC4)sc3nc12 the results were Vc quorum ag 0, GDH-TPI counter-1 31*, FBA Mtb inh 64*, CCHF vOTU inh -31, Mtb FBA confirm 122* and GDH-TPI counter-2 83*.
Cc1sccc1/C=N/NC(=O)c1ccco1 was read as Vc quorum ag 0, GDH-TPI counter-1 28, FBA Mtb inh -1 and CCHF vOTU inh 19.
For COc1cccc(C=Nc2ccccc2C(=O)Nc2ccccc2)c1O the results were Vc quorum ag 0, GDH-TPI counter-1 3, FBA Mtb inh 30*, CCHF vOTU inh -30, Mtb FBA confirm 129* and GDH-TPI counter-2 107*.
Cc1ccc(-c2nn(-c3ccccc3)cc2CO)o1 was read as Vc quorum ag 1, GDH-TPI counter-1 9, FBA Mtb inh 33*, CCHF vOTU inh 1, Mtb FBA confirm 76* and GDH-TPI counter-2 54*.
CC1=CC2=NC(=O)CC(C)(C(=O)N(CC(=O)NC3CCCC3)c3cc(C)cc(C)c3)N2C=C1 (stereo not given) was read as Vc quorum ag -1, GDH-TPI counter-1 0, FBA Mtb inh 57*, CCHF vOTU inh -61, Mtb FBA confirm active and GDH-TPI counter-2 active.
`CCC(NC(=O)c1ccc([N+](=O)[O-])cc1[N+](=O)[O-])c1ccccc1` (stereo not given) gave Vc quorum ag inactive, GDH-TPI counter-1 3, FBA Mtb inh 2 and CCHF vOTU inh 11.
For Cc1cc(=O)oc2c(C)c(OC(C)C(=O)NCC(O)c3ccccc3)ccc12 (stereo not given) the results were Vc quorum ag -3, GDH-TPI counter-1 9, FBA Mtb inh 20 and CCHF vOTU inh -1.
Screening Cc1cc(C)c2c(N)c3cccc(C)c3nc2n1 returned Vc quorum ag inactive, GDH-TPI counter-1 5, FBA Mtb inh 65*, CCHF vOTU inh -125, Mtb FBA confirm 133* and GDH-TPI counter-2 111*.
Screening O=C(O)CSc1cccc2cccnc12 returned Vc quorum ag 0, GDH-TPI counter-1 -1, FBA Mtb inh 27*!, CCHF vOTU inh -21, Mtb FBA confirm 8 and GDH-TPI counter-2 10*.
C=CC[n+]1cccc(-c2cc3ccc(C)cc3[nH]2)c1 was read as Vc quorum ag -1, GDH-TPI counter-1 23, FBA Mtb inh 2 and CCHF vOTU inh 5.
For C/C(=N\NC(=O)c1cc(-c2cccs2)nc2ccccc12)c1ccccn1 the results were Vc quorum ag inactive, GDH-TPI counter-1 18, FBA Mtb inh 34*, CCHF vOTU inh -36, Mtb FBA confirm 99* and GDH-TPI counter-2 92*.
NNC(=O)c1cc(-c2cccs2)nc2ccccc12 was read as Vc quorum ag inactive, GDH-TPI counter-1 26, FBA Mtb inh 44*, CCHF vOTU inh -54, Mtb FBA confirm 110* and GDH-TPI counter-2 92*.
COc1ccc(OC(=O)N(C)C[C@@H]2OCc3cnnn3CCCC(=O)N([C@H](C)CO)C[C@@H]2C)cc1 was read as Vc quorum ag 0, GDH-TPI counter-1 8, FBA Mtb inh 0 and CCHF vOTU inh -6.
For COc1ccc(OCCn2c(C)c(/C=N/n3cnnc3)c3ccccc32)cc1 the results were Vc quorum ag 0, GDH-TPI counter-1 12 and FBA Mtb inh 4.
